# SMARCA2 act = SMARCA2 (BRM) function activators, primary screen, cell-based, luminescence, high throughput; MG213 cells, MMTV-luciferase reporter, dexamethasone, overnight; activation, % at 9.1 µM; 370,000 compounds, 1% hits; AID 652017, 2013; in the data active = activation above about 7.8%
# MITF TRPM1 HTS = activators of MITF-driven TRPM1 promoter reporter, primary screen, cell-based, SK-MEL-5, luciferase, single point; activation, % at 12.5 µM; 300,000 compounds, 0.75% hits; SK-MEL-5 TRPM1-promoter luciferase, 24 h; % of positive control, neutral wells = 0;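 active = mean activation of at least 80% with every replicate also reaching 80%; inconclusive = mean reaches 80% but some replicate falls short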
# Wnt act = Wnt/beta-catenin pathway activators, primary screen, cell-based, plate reader, single point. AID 743398, 2014. activation, % at 9.35 µM. Wnt/beta-catenin reporter cell assay, activator. 300,000 compounds, 1.2% hits; in the data active = activation above about 30%, passing the limit was not always enough; inconclusive = no clear call, values can overlap the other calls
# esBAF inh = Bmi1 luciferase reporter increase in mESCs, primary screen, esBAF inhibitor project, mouse ES cells, Bmi1 luciferase knock-in, single point. 350,000 compounds, 2% hits. 24 h; 100% = twice the neutral-well signal. reporter increase, % at 12.5 µM; in the data active = activation above about 40%; inconclusive = no clear call, values can overlap the other calls;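 also: a rise in the Bmi1 reporter signal indicates esBAF inhibition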
# FGF22 binding = binders of human FGF22 protein, primary screen, FGF22 synaptogenesis inhibitor project, biophysical, thermal shift, single point; recombinant FGF22 thermal shift, SYPRO orange fluorescence; percent of sucrose octasulfate shift, DMSO zero; Fibroblast growth factor 22 (Homo sapiens), Q9HCT0; activity (Tm shift, normalised), % at 9.99 µM; AID 651658, 2012; 340,000 compounds, 1.5% hits;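 active = mean Tm shift, scaled 0 neutral to 100 positive control, at about 1.3% or above, every replicate too, limit read from the data; inconclusive = no clear call, values can overlap the other calls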
# MLL AF4-AF9 inh = inhibitors of AF4 peptide binding to AF9, primary screen, biochemical, AlphaScreen, biotin-AF4 peptide, FLAG-AF9, single point. Protein AF-9 (Homo sapiens), P42568. inhibition, % at 10 µM. 350,000 compounds, 0.47% hits;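 active = every replicate reaching a set inhibition limit, whatever the replicate mean, cut at about 25% in these data; inconclusive = mean inhibition reaches that limit but some replicates miss it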
# Target sequence (P42568 whole entry, looked up): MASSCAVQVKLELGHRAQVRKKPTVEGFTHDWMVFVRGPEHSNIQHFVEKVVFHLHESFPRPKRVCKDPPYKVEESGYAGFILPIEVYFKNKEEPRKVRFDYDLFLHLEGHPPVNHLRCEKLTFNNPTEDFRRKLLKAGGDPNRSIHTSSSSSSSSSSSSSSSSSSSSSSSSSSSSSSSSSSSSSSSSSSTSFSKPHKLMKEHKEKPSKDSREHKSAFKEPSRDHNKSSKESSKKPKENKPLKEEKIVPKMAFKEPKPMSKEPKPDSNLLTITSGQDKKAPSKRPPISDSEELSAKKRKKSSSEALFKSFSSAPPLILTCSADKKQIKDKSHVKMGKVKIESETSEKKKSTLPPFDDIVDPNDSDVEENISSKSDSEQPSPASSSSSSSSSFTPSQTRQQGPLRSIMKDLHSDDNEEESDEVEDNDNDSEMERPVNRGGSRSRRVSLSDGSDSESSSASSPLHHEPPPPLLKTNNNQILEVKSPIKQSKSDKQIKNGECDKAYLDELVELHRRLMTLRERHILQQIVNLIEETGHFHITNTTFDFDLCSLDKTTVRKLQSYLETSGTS
# Hits are given with their value; n = inactive; u = inconclusive; x = not tested or not shown. A selection: hits, their analogues and other compounds. The true share with any hit is near 4.3%.
SMILES,SMARCA2 act,MITF TRPM1 HTS,Wnt act,esBAF inh,FGF22 binding,MLL AF4-AF9 inh
C/C(=C\c1ccccc1)C(=O)NCCc1ccccc1,n,n,61,x,n,n
c1ccc2c(c1)CC/C2=N/Nc1nc2ccccc2[nH]1,n,82,n,n,n,n
COC(=O)C(=Cc1ccc(-c2ccsc2C(=O)OC)o1)C(=O)OC,7.9,n,n,x,n,n
CC(C)(C)c1ccc(C(=O)c2cn[nH]c2-c2ccccc2O)cc1,n,n,n,63,n,n
COc1ccc2c3c(n(C)c2c1)[C@H](CO)N(C)CC31CN(C(=O)c2ccccc2F)C1,x,x,x,x,n,n
C[C@@H]1CN([C@@H](C)CO)C(=O)c2cc(C#CC(C)(C)O)cnc2O[C@H]1CN(C)C(=O)c1ccccc1F,x,x,x,n,n,n
O=C(C[C@@H]1C[C@H]2c3cc(NC(=O)C4CCC4)ccc3O[C@H]2[C@H](CO)O1)NCC(F)(F)F,x,x,x,n,x,n
C[C@H](CO)N1C[C@H](C)[C@H](CN(C)Cc2ccncc2)Oc2ccc(NC(=O)Nc3cccc4ccccc34)cc2CC1=O,x,x,x,n,x,n
CS(=O)(=O)N(C(=O)NC(=O)NC12CC3CC(CC(C3)C1)C2)C1CCCCC1,n,n,n,x,44.1,n
CC(C)Oc1cccc(-c2n[nH]c(=S)n2N=Cc2ccc(OCc3ccccc3)cc2)c1,n,x,x,x,x,x
CN1c2ccc(-c3cccc(C#N)c3)cc2[C@@H]2[C@@H](CCN2C(=O)Cc2ccccn2)[C@@H]1CO,x,x,x,n,n,n
CCCC(=O)N1CC2(CN(Cc3cccnc3)C2)c2c([nH]c3cc(OC)ccc23)[C@@H]1CO,x,x,x,x,n,n
C[C@H](CO)N1C[C@H](C)[C@H](CN(C)Cc2ccncc2)OCCCC[C@H](C)Oc2ccc(NC(=O)Nc3ccc4c(c3)OCO4)cc2C1=O,x,x,x,73.0,n,n
Cc1ccc(C(=O)NCCCc2ccccc2)c(Cl)c1,n,100.6,n,42.4,n,n
C#Cc1ccc(CN2CCC(C(=O)Nc3ccc(Oc4ccccc4)nc3)CC2)cc1,n,n,n,n,n,n
O=C(C1CCCCC1)N1C[C@H]2[C@@H](c3ccccc31)[C@H](CO)N2C(=O)c1ccccc1,x,x,x,n,n,n
C[C@H](CO)N1C[C@H](C)[C@H](CN(C)S(=O)(=O)c2cn(C)cn2)OCCCC[C@H](C)Oc2ccc(NC(=O)Nc3ccc4c(c3)OCO4)cc2C1=O,x,x,x,n,n,n
C[C@@H]1CN([C@@H](C)CO)C(=O)c2cc(NS(=O)(=O)c3cccs3)ccc2O[C@H]1CN(C)Cc1ccncc1,x,x,x,n,n,n
CCc1ccc(-c2cc(N)n(-c3ccccc3)n2)cc1,n,n,n,68.1,n,n
CNCc1sccc1C,n,n,n,x,43,n
C[C@@H]1CN([C@@H](C)CO)C(=O)Cc2cc(N(C)C)ccc2O[C@H]1CN(C)Cc1ccc(C(F)(F)F)cc1,x,x,x,n,n,43
O=C(O)CCC(=O)NCCn1c(-c2ccccc2)csc1=Nc1ccccc1,n,n,n,n,n,n
COc1ccc(/C=C/C(=O)c2ccccc2)c(OC)c1,n,n,61.1,x,n,n
COc1cc(/C=N/N=C2/C(=O)Nc3ccccc32)ccc1O,n,n,x,x,x,x
c1cnc2nc(-c3ccc4c(c3)OCO4)cn2c1,n,86.9,n,u,n,n
SMILES,SMARCA2 act,MITF TRPM1 HTS,Wnt act,esBAF inh,FGF22 binding,MLL AF4-AF9 inh
O=C(c1cccc(-c2nnc(-c3ccccc3)o2)c1)N1CCCCC1,n,n,x,72.4,x,x
CC(C)C#Cc1cnc2c(c1)C(=O)N([C@@H](C)CO)C[C@@H](C)[C@H](CN(C)C(=O)Nc1ccc(F)cc1)O2,x,x,x,n,n,n
CCCNC(=O)[C@H]1[C@H](CO)[C@H]2Cn3c(ccc(-c4cccc(F)c4)c3=O)[C@@H]1N2C(=O)c1ccccn1,x,x,x,n,n,n
Cc1nn(-c2ccccc2)c(N)c1N=Nc1ccccc1,n,n,n,x,x,31
Cc1ccc(CSc2nc3ccncc3n2CC(=O)Nc2cc(C)cc(C)c2)cc1,n,n,n,48,n,n
Cc1ccc(S(=O)(=O)NC(CC(=O)OCc2ccccc2)C(=O)OCc2ccccc2)cc1 (stereo unspecified),n,x,n,n,29.6,n
O=C(Nc1nc2c(F)c(F)c(F)cc2s1)c1ccco1,n,u,n,53,n,n
COc1ccc2c3c(n(C)c2c1)[C@H](CO)N(C(=O)c1cnccn1)CC31CCN(C(=O)c2cnccn2)CC1,x,x,x,x,n,n
O=C(CN1C(=O)C2C3C=CC(C4CC34)C2C1=O)Nc1cnc2ccccc2c1 (stereo unspecified),n,n,n,x,44.1,n
COc1ccc(CCNC(=O)C2CCN(S(=O)(=O)c3ccc(C)cc3)CC2)cc1OC,n,n,62,n,n,n

# Compound activity as filed in PubChem BioAssay.
